# Where “and” joins values, the source holds several entries; their conditions need not be identical. Equal values may be shown once. About 83,000 compounds went through this panel and 20% of them were active in at least one assay; those are over-represented in the sample as a whole.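 Activity criterion: percent growth below 10, measured after cells in 96-well plates were exposed to a single compound concentration for 48 hours.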 Calls of active or inactive are those of the source.
# System: MDA-MB-468 breast
# Assay: NCI-60 one-dose screen, 48 h (100 = growth as untreated, 0 = no growth, -100 = all killed)
# Conditions: 10 µM unless noted
row,SMILES,growth
1,CCOc1ccccc1NC1=C(Cl)C(=O)c2nc(C)ccc2C1=O,-90.7% (active)
2,CN1CCN(Cc2ccc(C(=O)Nc3cncc(C#Cc4cnc(N)c5ccccc45)c3)cc2C(F)(F)F)CC1,-61.9% (active)
3,CCOC(=O)c1nn(-c2ccc(C)cc2)c(=O)c2c(N)c(C#N)c(-c3ccc(OC)cc3)cc12,102% (inactive)
4,CCS(=O)(=O)Nc1ccc(C(=O)CC2(O)C(=O)Nc3ccccc32)cc1 (stereo unspecified),95.4% (inactive)
5,C(=N\Nc1ncc(-c2cc3cc4c(cc3o2)OCO4)s1)/c1ccco1,27.3% (inactive)
6,O=C(Nc1ccc(I)cc1F)c1cc(Br)ccc1O,-2.63% (active)
7,Fc1ccc(Cc2ccc(F)cc2)cc1,104% (inactive)
8,CN(C)Cc1ccc(NC(=O)c2cncc(C#Cc3cnc(N)c4ncccc34)c2)cc1C(F)(F)F,84% (inactive)
9,CCCn1c2cc(OCc3cn(-c4ccc(Cl)cc4)nn3)ccc2c2ccnc(C)c21,38.9% (inactive)
10,O[C@H](c1cc(C(F)(F)F)nc2c(C(F)(F)F)cccc12)[C@@H]1CCCCN1,27.3% (inactive) and -6.87% (active)
11,CC(C)/C=N/NC(N)=S,19.3% (inactive)
12,NCCOc1ncccc1/C=C1\C2C=CC=CC2C2C=CC(F)=CC12 (stereo unspecified),-7.18% (active)
13,C#CC(=O)Nc1cccc2c1cc(C)n2-c1nc2c(c(NCc3ccccc3)n1)CCCC2,-63.3% (active)
14,O=S(=O)(NCCNc1nccc(-c2c(-c3cccc(F)c3)nc3occn23)n1)c1ccc(Br)cc1,67.7% (inactive)
15,CCC1CCc2nc3sc(C(=O)Nc4cccc(F)c4)c(N)c3cc2C1 (stereo unspecified),23.4% (inactive)
16,CNCCCOc1c(Br)cc(CCNC(=O)/C(Cc2ccc(OC)c(Br)c2)=N/O)cc1Br,48.5% (inactive)
17,O=C(/C=C/c1ccccc1)Oc1ccc(/C=C/c2cc(OC(=O)/C=C/c3ccccc3)cc(OC(=O)/C=C/c3ccccc3)c2)cc1,99.4% (inactive)
18,CCC1N=C(N)N=C(N)N1c1ccc(Cl)cc1 (stereo unspecified),80.6% (inactive)

row,SMILES,growth
1,CCn1c(Cc2ccccc2Nc2c(Cl)cccc2Cl)nnc1SCC(=O)NN1C(=O)/C(=C/c2cc(OC)c(O)c(OC)c2)SC1=S,-2.96% (active)
2,CN(C)c1ccc(/C=C(\C#N)c2cc3ccccc3n2C)cc1,31.8% (inactive)
3,Cc1ccc(-c2cc3nc(C(Cl)Cl)nc(-c4ccc(S(=O)(=O)N(C)C)cc4)n3n2)cc1,82% (inactive)
4,CN1CCN(c2ccc(Nc3nc(NCCNS(=O)(=O)c4ccccc4)c4sccc4n3)cc2)CC1,90.5% (inactive)
5,Nc1c(C(=O)Nc2ccccc2)sc2nc3c(cc12)C(=O)CCC3,4.62% (active)
6,COc1cc2c(Oc3ccc4[nH]c(C)cc4c3F)ncnc2cc1OCCCN1CCCC1,99.4% (inactive)
7,CCN(CC)CCN1C(=O)c2c(c(C)c3c(oc4cc(O)ccc43)c2C)C1=O,96.3% (inactive)
8,CCNCCNc1cc(-c2ccc(F)cc2)c(C#N)c2nc3ccccc3n12,-8.31% (active)
9,O=[N+]([O-])c1ccc(-c2nc(N3CCOCC3)c3c4c(sc3n2)CCCC4)cc1,94.8% (inactive)
10,C[n+]1cc2cc3c(cc2c2ccccc21)OCO3,-21.2% (active)
11,CC(=O)[C@H]1CCC/C=C/[C@@H]2C[C@H](O)C[C@H]2[C@H](O)/C=C/C(=O)O1,-34.9% (active)
12,O=C1c2ccccc2C(=O)c2c1oc1oc3c(c(=O)c21)c(=O)n(-c1ccccc1)c1ccccc31,-27.3% (active)
13,O=C(NC1CCCCC1)C(c1cccs1)N(CCc1ccccc1)C(=O)c1ccco1 (stereo unspecified),94.1% (inactive)
14,CC1=C(C)C(=O)OC([C@](C)(O)[C@]2(O)CC[C@@]3(O)[C@@H]4C[C@H]5O[C@]56CC=CC(=O)[C@]6(C)[C@H]4CC[C@]23COC(=O)c2ccc(C)o2)C1 (stereo partly specified),-55.6% (active)
15,CCOC(=O)[C@@H](C)C[C@H](Cc1ccccc1)NC(=O)c1csc([C@@H](C[C@H](C(C)C)N(C)C(=O)[C@@H](NC(=O)[C@H]2C[C@H](O[Si](C)(C)C(C)(C)C)CCN2C)C(C)C)OC(C)=O)n1,3.46% [9.25 µM] (active)
16,c1ccc(Cc2ccccc2)cc1,92.9% (inactive)
17,Cc1scc2c1N(C(=O)CN1CCN(C)CC1)c1ccccc1NC2=O,101% (inactive)
18,C/C=C1/CN(CCCCC)CC[C@H]1C(=O)c1cc2ccccc2[nH]1,90.7% (inactive)

# — PubChem BioAssay (NCI)
